High-throughput results (PubChem)
This is one part of a sample in which hits are shown more often than they occur.
PI4K2A inh – blocks human PI4K2A kinase activity. Q9BTU6. purified PI4K2A, ADP-Glo luminescence, 1 h; hits give low values. activity change, negative = inhibition, % at 76.9 µM. 0.13% of 420,000 active; in the data active = activity change below about -50%; inconclusive = mostly about -30% to -49%;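 also: -100% = wells without enzyme as full effect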
Target sequence (Q9BTU6 whole entry, looked up): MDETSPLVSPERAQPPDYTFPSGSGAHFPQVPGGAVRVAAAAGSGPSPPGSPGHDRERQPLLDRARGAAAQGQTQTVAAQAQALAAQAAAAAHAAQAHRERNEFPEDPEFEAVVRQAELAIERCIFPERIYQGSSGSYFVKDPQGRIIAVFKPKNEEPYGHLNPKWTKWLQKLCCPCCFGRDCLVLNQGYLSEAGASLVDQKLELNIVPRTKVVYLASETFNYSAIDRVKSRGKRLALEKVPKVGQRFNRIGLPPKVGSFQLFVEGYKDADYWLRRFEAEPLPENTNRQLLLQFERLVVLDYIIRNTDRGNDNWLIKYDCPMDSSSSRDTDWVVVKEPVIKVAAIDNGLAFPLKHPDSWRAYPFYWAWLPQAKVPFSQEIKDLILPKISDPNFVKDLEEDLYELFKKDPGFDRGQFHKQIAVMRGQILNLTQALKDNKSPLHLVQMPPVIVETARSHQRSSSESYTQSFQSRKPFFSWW
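In this quantitative HTS, ADP production by PI4K2A was quantified luminescently after 1 h at ambient temperature; 100 microM adenosine served as plate-quality control.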
Tb PGK inh – inhibitors of T. brucei phosphoglycerate kinase; P07378; 0.043% of 380,000 active; PGK/GAPDH coupled, Kinase-Glo luminescence, 60 min; AID 602233; Potency, µM (doses to about 57.5 µM), for inactives: top-dose activity change, negative = inhibition, most hits filed as inhibitors; also: potency is read from the fitted curve at half-maximal effect; nearly all actives have a fitted effect of over 60% in size
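Recombinant glycosomal PGK reaction used 1,3-bisphosphoglycerate generated in-well by GAPDH (100nM final) in 100mM TEA pH 7.6, 5mM MgCl2, 0.01% Tween-20. After 60 minutes at room temperature, ATP was read by Kinase-Glo Plus luminescence end-point.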
Pin1 inhibitor – human Pin1 inhibition; Q13526; AID 504891; 0.009% of 390,000 active; Potency, µM (highest dose often 115 µM), for inactives: top-dose activity, negative = inhibition, hits mostly inhibitors; Pin1 FP peptide displacement, HiFluor488, 10 min; active = well fitted inhibition curve with a large enough effect in the polarisation, with a control signal flat, not every such curve was filed as active; inconclusive = small, poorly fitted or top-dose-only effect, or effect the other way, or a change in a side signal; inactive = no such curve, though single readings can be large or run the other way; the % refers to the polarisation; also: potency is read from the fitted curve at half-maximal effect
Target sequence (Q13526 whole entry, looked up): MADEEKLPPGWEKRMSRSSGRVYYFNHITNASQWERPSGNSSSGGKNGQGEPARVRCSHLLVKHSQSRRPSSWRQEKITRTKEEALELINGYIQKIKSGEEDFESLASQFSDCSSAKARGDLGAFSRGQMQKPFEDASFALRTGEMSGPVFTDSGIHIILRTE
Tb PFK block – blocks T. brucei phosphofructokinase; T. brucei PFK, ADP-Glo luminescence; 0.17% of 330,000 active; AID 485367; Potency, µM (highest dose often 57.5 µM), without a hit: top-dose activity, negative = inhibition, actives largely listed as inhibitors;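 also: potency is read from the fitted curve at half-maximal effect; 0% = uninhibited 1x PFK enzyme wells and -100% = no-enzyme wells; nearly all actives have a fitted effect of over 60% in size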
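Activity is normalized to no-enzyme wells (full inhibition) and 1.25 nM enzyme wells (no inhibition). Reaction: 0.5 mM F6P, 0.1 mM ATP, 45 min RT, ADP-Glo luminescence; concentration-response curves fitted and classed by quality.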
PI5P4Ka inh – PI5P4K alpha (human) kinase inhibition; P48426; PI5P4Kalpha enzyme, ADP-Glo luminescence, 60 min; hits give low values; max response, %; 1.2% of 330,000 active; AID 652105; active = max response of -50% or lower; inconclusive = between -30% and -50%; inactive = -30% or higher; also: value at the top dose of about 77 µM
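Controls without substrate or without enzyme flank wells where PI5P4Kalpha converts substrate using 5 microM ATP (final). Incubation lasts 60 minutes at room temperature; ADP formed is read by ADP-Glo luminescence.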
Starred values were filed as active, the others as inactive. Unless noted, calls follow the shape of the dose curve; as a rule, active = well fitted curve in the direction sought with a large enough effect; inconclusive = small, poorly fitted or top-dose-only effect, or another doubt; inactive = no such curve, though single readings can be large; an effect the other way counts as inactive or inconclusive. Unless noted, % is scaled to controls: 0 for no effect and ±100 for the full control effect.

What do the screens show for `O=C(CCc1nc(-c2ccccc2)no1)N1CCCC1`?
PI4K2A inh: -11.6; Tb PGK inh: -17.0%; Pin1 inhibitor: 12.0%; Tb PFK block: 4.8%; PI5P4Ka inh: -15.2

How did COCCCNC(=O)c1oc2c(c1C)-c1nn(Cc3ccccc3Cl)cc1CC2 do in these assays?
PI4K2A inh: -5.5; Tb PGK inh: -3.6%; Pin1 inhibitor: -3.6%

Results for CCOc1ccc(/C=C\c2nc(O)c([N+](=O)[O-])c(=O)[nH]2)cc1OCC ?
PI4K2A inh: 4.7; Tb PGK inh: -2.9%; Pin1 inhibitor: -4.3%; Tb PFK block: 3.1%; PI5P4Ka inh: -23.9

Results for O=C(OC1CCc2ccccc2C1=O)c1ccccc1O (stereo unspecified) ?
PI4K2A inh: 1.9; Tb PGK inh: -0.3%; Pin1 inhibitor: 1.4%; Tb PFK block: -3.9%; PI5P4Ka inh: 2.8

Results for Cn1ccnc1C(=O)c1ccc(N)cc1 ?
PI4K2A inh: -0.3; Tb PGK inh: -3.4%; Pin1 inhibitor: -5.5%; Tb PFK block: -0.2%; PI5P4Ka inh: -5.3

What do the screens show for `CCc1cc(C(c2cccc(OC)c2)N2CCOCC2)c(NC(=O)c2ccccc2)s1` (stereo unspecified)?
PI4K2A inh: -9.9; Tb PGK inh: -5.3%; Pin1 inhibitor: -4.4%; Tb PFK block: -0.5%; PI5P4Ka inh: 9.6

How did Cc1ccccc1S(=O)(=O)/N=C(/c1ccccc1)N1CCOCC1 do in these assays?
PI4K2A inh: -3.3; Tb PGK inh: -5.8%; Pin1 inhibitor: -13.7%; Tb PFK block: -3.7%; PI5P4Ka inh: -52.4*

Results for O=C(O)c1ccc(N2C(=O)CC(N3C(=O)/C(=C/c4ccc(Cl)cc4)SC3=S)C2=O)cc1 (stereo unspecified) ?
PI4K2A inh: -7.1; Tb PGK inh: -14.3%; Pin1 inhibitor: -18.4%; Tb PFK block: 23.9%; PI5P4Ka inh: -63.6*

Results for Cc1ccc(/C=N/N2C(=O)c3ccccc3NC2c2ccc(C)cc2)cc1 (stereo unspecified) ?
PI4K2A inh: -0.9; Tb PGK inh: 6.3%; Pin1 inhibitor: 2.6%; Tb PFK block: 0.0%; PI5P4Ka inh: -0.8

What do the screens show for `N#CN=C1SCCS1`?
PI4K2A inh: 3.1; Tb PGK inh: 3.8%; Pin1 inhibitor: 1.8%; Tb PFK block: 0.7%; PI5P4Ka inh: -54.0*

What do the screens show for `CCOC(=O)Cc1nnc(Nc2ccc(C)cc2)c2ccccc12`?
PI4K2A inh: -75.4*; Tb PGK inh: -9.6%; Pin1 inhibitor: 0.3%; Tb PFK block: 1.8%; PI5P4Ka inh: -8.4

How did CCOC(=O)C1=C(C)OC2(O)c3ccccc3C(=O)C12O (stereo unspecified) do in these assays?
PI4K2A inh: -52.4*; Tb PGK inh: -8.6%; Tb PFK block: 16.7%; PI5P4Ka inh: -0.4

Results for Cc1cccc(C(=O)Nc2ccc(C(=O)N/N=C/c3ccco3)cc2)c1 ?
PI4K2A inh: -8.3; Tb PGK inh: inconclusive; Pin1 inhibitor: -5.3%; PI5P4Ka inh: -51.2*

Results for CCOc1ccc(CCNC(=O)C2CCCN(c3nn4c(=O)cc(C)nc4s3)C2)cc1 (stereo unspecified) ?
PI4K2A inh: 7.5; Tb PGK inh: -1.8%; Pin1 inhibitor: -3.0%; Tb PFK block: -1.8%; PI5P4Ka inh: 3.3

How did COc1ccccc1N1CCN(C(=O)CN(c2ccccc2OC)S(=O)(=O)c2ccccc2)CC1 do in these assays?
PI4K2A inh: -0.1; Tb PGK inh: -2.1%; Pin1 inhibitor: 1.1%; Tb PFK block: 7.3%; PI5P4Ka inh: -5.6

How did CCC(CO)n1c(SCc2cc([N+](=O)[O-])cc3c2OCOC3)nc2ccccc2c1=O (stereo unspecified) do in these assays?
PI4K2A inh: 1.4; Tb PGK inh: 4.5%; Pin1 inhibitor: -3.0%; Tb PFK block: 1.4%; PI5P4Ka inh: 0.9

Results for O=C(COc1ccccc1[N+](=O)[O-])Nc1cccc(C(=O)Nc2ccccc2C(=O)O)c1 ?
PI4K2A inh: 1.2; Tb PGK inh: -10.7%; Pin1 inhibitor: -3.8%; Tb PFK block: 3.7%; PI5P4Ka inh: -62.5*

What do the screens show for `Cc1cc([N+](=O)[O-])nn1CC(=O)Nc1cccc2nonc12`?
PI4K2A inh: -6.5; Tb PGK inh: -0.9%; Pin1 inhibitor: 2.6%; Tb PFK block: -10.5%; PI5P4Ka inh: -73.4*

How did CC(C)(C)N1C(=O)c2ccc(C(=O)O)cc2C1=O do in these assays?
PI4K2A inh: 4.7; Tb PGK inh: 0.9%; Pin1 inhibitor: 5.8%; Tb PFK block: 0.3%; PI5P4Ka inh: inconclusive

How did O=C(CN1CCCN(S(=O)(=O)c2ccc(F)cc2)CC1)Nc1c(Cl)cccc1Cl do in these assays?
PI4K2A inh: 2.1; Tb PGK inh: 6.3%; Pin1 inhibitor: -1.9%; Tb PFK block: 0.7%; PI5P4Ka inh: -0.7

How did O=C(N/N=C/c1ccc([N+](=O)[O-])o1)c1ccccc1NS(=O)(=O)c1cccs1 do in these assays?
PI4K2A inh: -6.2; Tb PGK inh: -4.9%; Pin1 inhibitor: -18.8%; Tb PFK block: -0.9%; PI5P4Ka inh: -57.3*

How did CCOc1cc(/C=C(\C#N)c2[nH]nc(N)c2C#N)ccc1O do in these assays?
PI4K2A inh: -2.7; Tb PGK inh: 6.4%; Pin1 inhibitor: 27.5%; Tb PFK block: 0.8%; PI5P4Ka inh: -65.2*

Results for Cc1cccn2c(=O)c(C(=O)N3CCN(c4ccccc4F)CC3)cnc12 ?
PI4K2A inh: -1.6; Tb PGK inh: -5.6%; Pin1 inhibitor: 4.3%

How did CCN(CC)CCNC(=O)c1ccc(NC(=O)c2ccc(COc3ccccc3)cc2)cc1 do in these assays?
PI4K2A inh: -8.9; Tb PGK inh: -6.9%; Pin1 inhibitor: 4.1%; Tb PFK block: -2.6%; PI5P4Ka inh: -4.6

How did CCCSc1nnc(NC(=O)CSc2sc3c(O)cc(=O)[nH]c3c2C#N)s1 do in these assays?
PI4K2A inh: -8.2; Tb PGK inh: -26.1%; Tb PFK block: 3.3%; PI5P4Ka inh: -72.2*

What do the screens show for `Cc1nc(SCc2ccccc2Cl)c(C#N)c(C)c1C`?
PI4K2A inh: 6.5; Tb PGK inh: inactive; Pin1 inhibitor: -9.1%

How did CN(C)/C=C1/Sc2ccccc2C1=O do in these assays?
PI4K2A inh: -4.5; Tb PGK inh: -4.6%; Pin1 inhibitor: 24.1%; Tb PFK block: 1.2%; PI5P4Ka inh: 2.3

Results for O=C(O)c1ccc2c(c1)C(=O)N(CCC1=CCCCC1)C2=O ?
PI4K2A inh: -5.6; Tb PGK inh: 1.1%; Pin1 inhibitor: 0.8%; Tb PFK block: 1.5%; PI5P4Ka inh: -69.8*

How did O=C(O)c1ccc2c(c1)-c1cc(C(=O)O)ccc1S2(=O)=O do in these assays?
PI4K2A inh: -0.3; Tb PGK inh: inactive; Pin1 inhibitor: -9.9%; Tb PFK block: 13.8%; PI5P4Ka inh: -73.5*

How did O=c1[nH]c(=S)[nH]nc1Cc1ccc(Cl)c(Cl)c1 do in these assays?
PI4K2A inh: 1.7; Tb PGK inh: 7.4%; Pin1 inhibitor: -0.6%; Tb PFK block: -17.8%; PI5P4Ka inh: -75.8*
